Results taken from PubChem BioAssay AID1347120 (National Center for Advancing Translational Sciences (NCATS), 2019).
Among all 390,000 compounds or so, about 930 (0.24%) were called active. Where a call stands in place of a potency, no number is given. About 5% were inconclusive and are not listed. This is one part of a sample in which actives are shown more often than they occur. Calls follow the shape of the dose curve; as a rule, active = well fitted activation curve with a large enough effect; inconclusive = small, poorly fitted or top-dose-only effect; inactive = no such curve, though single readings can be large or run the other way.

Assay: qHTS for Suppressors of FUS Proteinopathy: Primary screen using FUS-linked yeast assay; also: nearly all actives have a fitted effect of over 55% in size
Details: S. cerevisiae FUS-expressing, OD600, 24 h; Potency: growth rescue; series mostly up to 76.6 µM
Description: Several widespread neurodegenerative diseases, including Alzheimer disease, Huntington disease, Frontotemporal Lobar Degeneration (FTLD) and Amyotrophic Lateral Sclerosis (ALS), share a common pathological feature, namely accumulation of specific protein aggregates in diseased tissue. These diseases which is associated with protein misfolding (proteinopathies) have become increasingly problematic as the population ages and life expectancies are extended. Most proteinopathies are currently incurable, a situation confounded by the fact that the basis of neurodegeneration is generally poorly understood. There exists urgent and significant need to find therapeutics that can inhibit the toxicity associated with protein aggregation. A novel approach to understand the underlying mechanisms of neurodegenerative diseases has recently emerged in which the disease conditions are modeled in the yeast (Saccharomyces cerevisiae), a tractable eukaryotic organism with conserved protein quality control mechanisms. Yeast offers quick and reliable genetic manipulations and can be easily tailored to high-throughput screening (HTS).
For this project, a yeast model of the FUS proteinopathies (a spectrum of neurodegenerative diseases that include ALS and a subtype of FTLD) was generated and employed. The cytoplasmic accumulation of the DNA/RNA-binding protein FUS (also known as TLS) is causative to both familial and sporadic forms of ALS and FTLD. This yeast model recapitulates neuronal pathology by showing severe cytotoxicity associated with cytoplasmic accumulation of FUS aggregates and a specific interaction between FUS and TDP-43, another ALS-associated protein. […] Specifically, the cellular accumulation of misfolded FUS that disrupts RNA homeostasis in both yeast and higher eukaryotes. This model was validated to be suitable for quantitative HTS (qHTS) use for finding genetic or chemical factors that restore growth. […] Identified compounds that inhibits FUS-yeast toxicity is flagged, re-acquired, and validated for further investigation and optimization.
NIH Chemical Genomics Center [NCGC]
NIH Molecular Libraries Probe Production Centers Network [MLPCN]
Assay Submitter (PI): Frank Shewmaker PhD, Uniformed Services University of the Health Sciences
Compound CP55940 was used as the positive control. Column 1 was treated with CP55940 titration from 92uM (final concentration, 1:2 dilution), while Column 2 was treated with top dose 92uM. Columns 3 and 4 were treated with DMSO only as negative control to assess background and noise signal.
Four hundred fifty microliter of cultured yeast (in 20mL rich medium) provided by Dr. Shewmaker lab was incubated at 30C at 99% humidity for 3hr. The culture was then spun down at 4000rpm for 5min and the cell pellet was resuspended in 2mL of Sdmin Media + ALU(330) + 2.5% Raffinose. One hundred microliter of the suspension was added to 900uL of water and OD of the solution was obtained. Twenty mL of responding medium (provided by Shewmaker lab) + 2.5% raffinose was added to ensure cell density of 0.1; the solution was incubated overnight. Working cell solution (FUS-yeast in Sdmi + Sdmi + 1X ALU + 2% galactose media) was prepared (final OD at 0.005) and 3uL was dispensed in a 1536-well Aurora high based clear bottom assay plates. Controls and library compounds (at various final concentrations from 40uM to 0.32uM) were added using a 1536-well pin array using the Kalypsys pin-tool. The plates were then incubated for 24hrs in a cell-culture incubator (30C; 99% humidity). Absorbance at 600nm was then read using the PerkinElmer ViewLux plate reader.
Potency is read from the fitted curve at half-maximal effect.

Structure (SMILES)	Potency
O=C(Nc1nc2c(s1)CCCC2)c1ccccc1F	inactive
Cc1ccc2nc(N3CCN(c4cccc(Cl)c4)CC3)c3nnnn3c2c1	inactive
Cc1nnc(N2CCC(C(=O)Nc3ccc(F)cc3)CC2)c2nn(-c3ccc(Cl)cc3)c(C)c12	inactive
CC(C)(C)OC(=O)C[C@@H]1C/C=C\C[C@@H](CC(=O)N(CCO)Cc2ccccc2)C(=O)N[C@H](Cc2ccccc2)COC1=O	inactive
Cc1ccc(CNC(=O)CCc2c(C)nc3c(c(C)nn3-c3ccccc3)c2C)cc1	inactive
CCc1ccc(NC(=O)CCCc2nnc3n(CCCOC)c(=O)c4sccc4n23)cc1	inactive
Cc1cc(N2C(=O)C(=O)/C(=C(/O)c3ccccc3)C2c2cccc(Br)c2)no1 (stereo not drawn)	inactive
CCOc1ccc(-c2cc3c(=O)n(CC(=O)NCc4ccc(OC)cc4)ccn3n2)cc1	inactive
Cc1ccc2nc(N3C(=O)C(O)=C(C(=O)c4ccco4)C3c3cccc(O)c3)sc2c1 (stereo not drawn)	15.8 µM (active)
CC(=O)Nc1ccc(NC(=O)CCCc2nc(-c3ccc(C(C)(C)C)cc3)no2)cc1	inactive
CCN1CCN(CCCNC(=O)c2ccc3c(c2)sc2nc(-c4ccc(OC)cc4)cn23)CC1	inactive
Cc1cc(N2C(=O)C(=O)/C(=C(/O)c3ccc(Cl)cc3)C2c2cccc(Br)c2)no1 (stereo not drawn)	inactive
CCC1CCCCN1Cc1c(O)ccc2c(=O)c(Oc3ccccc3Cl)c(C(F)(F)F)oc12 (stereo not drawn)	inactive
CCN(CC(=O)NC(=O)NCc1ccccc1)Cc1nc2ccccc2c(=O)[nH]1	inactive
CN(C(=O)c1ccc2c(c1)N(Cc1cccc(Cl)c1)C(=O)c1ccccc1S2=O)C1CCCCC1 (stereo not drawn)	inactive
COc1ccc(S(=O)(=O)N(C)C[C@H]2Oc3c(NC(=O)Nc4ccc5c(c4)OCO5)cccc3C(=O)N([C@H](C)CO)C[C@@H]2C)cc1	25.1 µM (active)
CCCCOc1ccc(CN2C(=O)C(=O)c3cc(Br)cc(C)c32)cc1OC	inactive
Cc1ccc(C)c(Cn2c(CCCNC(=O)C3CCCCC3)nc3ccccc32)c1	inactive
COC(=O)CN1C(=O)CSc2ccc(S(=O)(=O)Nc3cc(C)ccc3C)cc21	inactive
CCO/C=C1\C(=O)N(c2ccc(OCC)cc2)C(=O)c2ccccc21	inactive

Structure (SMILES)	Potency
Cc1ccc(-c2cn3c(n2)sc2cc(C(=O)NCCCc4ccccc4)ccc23)cc1	inactive
CC(C)NC(=O)Nc1cccc2c1O[C@@H](CN(C)S(=O)(=O)c1ccc(F)cc1)[C@@H](C)CN([C@H](C)CO)C2=O	inactive
O=C(CNC(=O)Cc1ccccc1)NCC(=O)OCC(=O)c1ccccc1Cl	inactive
CCc1ccccc1NC(=O)N1CCN(C(=O)c2nsc3ccccc23)CC1	inactive
COP(=O)(O)CNC(=O)OCc1ccccc1	inactive
CCN(CC(=O)Nc1cccc(S(N)(=O)=O)c1)Cc1nc2ccccc2c(=O)[nH]1	inactive
Cn1c(=O)[nH]c(=O)c2c1nc(CN(Cc1ccccc1)Cc1ccccc1)n2CCN1CCOCC1	inactive
COc1cccc(NC(=O)N2CCN(C(=O)c3nsc4ccccc34)CC2)c1	inactive
CC(C)CCn1c(CN(C)Cc2ccccc2)nc2c1c(=O)n(C)c(=O)n2C	inactive
CCN(CC)C(=O)CSc1nc2cc3c(cc2c(=O)n1CCCC(=O)NCc1ccc2c(c1)OCO2)OCO3	inactive
CCCn1c(C)cc(/C=C(\C#N)C(=O)OCC(=O)N(C)c2c(N)n(Cc3ccccc3)c(=O)[nH]c2=O)c1C	25.1 µM (active)
CCN(c1ccc2c(c1)OCO2)S(=O)(=O)c1cc(Br)cc2c1N(C(=O)C1CC1)CC2	17.8 µM (active)
COC(=O)Cc1csc(/N=C/c2c(O)n(-c3cccc(C(F)(F)F)c3)c(=O)c3ccccc23)n1	inactive
CCOc1cccc(NC(=O)CSc2ncc(-c3ccc(Cl)cc3)[nH]2)c1	inactive
COc1ccc(S(=O)(=O)Nc2cccc3c2O[C@H](CN(C)S(=O)(=O)c2ccc(OC)cc2)[C@@H](C)CN([C@H](C)CO)C3=O)cc1	inactive
COCCNC(=O)c1cc(-c2cccc(Cl)c2)on1	inactive
CC1CCc2sc(C(=O)N/N=C/C3CCCCC3)cc2C1 (stereo not drawn)	inactive
CCN(CC)c1ccc(NC(=O)CN2C(=O)c3cccnc3Oc3ccc(Cl)cc32)c(C)c1	inactive
CCOC(=O)N1CCN(C(=O)C[C@H]2C[C@@]3(C(=O)OC)C(=C[C@H](C(C)(C)C)O[C@@H]3C)N(Cc3ccc(Cl)cc3Cl)C2=O)CC1	6.31 µM (active)
Cc1cccc(CCNC(=O)c2ccc3c(c2)nc2n3CCC(C)C2)c1 (stereo not drawn)	inactive

Structure (SMILES)	Potency
Cc1ccc(Nc2cc(=O)n(C3CCCCC3)c(=O)[nH]2)cc1C	inactive
COC(=O)c1ccccc1NC(=O)C(Cc1ccccc1)N1Cc2ccccc2C1=O (stereo not drawn)	inactive
COc1ccc(C2=NS(=O)(=O)N(C)C(C(=O)NC(C)c3ccccc3)=C2)cc1 (stereo not drawn)	inactive
COc1ccccc1-c1cc(C(F)(F)F)nc(S(=O)(=O)CCCC(=O)Nc2ccc(F)cc2F)n1	inactive
O=C1CCC/C=C\C[C@@H](CC(=O)N(CCO)Cc2ccccc2)C(=O)NCCO1	inactive
CC(C)Cn1c(CN(Cc2ccccc2)Cc2ccccc2)nc2c1c(=O)n(C)c(=O)n2C	31.6 µM (active)
CCNC(=O)Cn1nc(C)n2c(cc3c(OC)cccc32)c1=O	inactive
Cc1ccc(Cc2cnc(N)s2)o1	11.2 µM (active)
Cc1nc(SCCOc2ccc(Cl)cc2)[nH]c(=O)c1Cc1ccccc1	inactive
COc1ccc(CNC(=O)CC2Oc3ccc(C)cc3NC2=O)cc1 (stereo not drawn)	inactive
COc1ccc(CC(=O)NCCc2sc3nc(-c4ccc(OC)cc4)nn3c2C)cc1	inactive
O=C(C[C@H]1C/C=C\C[C@@H](NC(=O)OCC2c3ccccc3-c3ccccc32)C(=O)O[C@@H](c2ccccc2)CNC1=O)N[C@H](CO)Cc1ccccc1	35.5 µM (active)
CCCCc1nn2c(=O)cc(COC(=O)c3ccc(NC(=O)c4ccccc4C)cc3)nc2s1	inactive
CC1Cc2cc(S(=O)(=O)CCC(=O)Nc3ccc(F)c(Cl)c3)ccc2N1C(=O)C1CC1 (stereo not drawn)	inactive
Cn1c(=O)c(=O)n(C)c2cc(NC(=O)c3ccccc3Br)ccc21	inactive
COc1cccc(-n2c(=O)c3c(C)c(C(=O)N(C)C)sc3n(Cc3cccc(C)c3)c2=O)c1	inactive
COCCCNc1ccn2nc(-c3ccc(CC(C)C)cc3)cc2n1	25.1 µM (active)
O=C(CSc1nccn1C1CCCC1)Nc1cc(C(F)(F)F)ccc1Cl	inactive
